Data on 51 compounds can be found in ChEMBL document CHEMBL3988442, “University of Dundee, Small-Polar-MMV Screening Library” (2021).

The target of test [1] is T1, Aspartate--tRNA(Asp/Asn) ligase (Mycobacterium tuberculosis (strain ATCC 25618 / H37Rv)) (UniProt P9WFW3). Also: in the data most compounds retested in dose-response had high values.
T1 sequence (whole entry): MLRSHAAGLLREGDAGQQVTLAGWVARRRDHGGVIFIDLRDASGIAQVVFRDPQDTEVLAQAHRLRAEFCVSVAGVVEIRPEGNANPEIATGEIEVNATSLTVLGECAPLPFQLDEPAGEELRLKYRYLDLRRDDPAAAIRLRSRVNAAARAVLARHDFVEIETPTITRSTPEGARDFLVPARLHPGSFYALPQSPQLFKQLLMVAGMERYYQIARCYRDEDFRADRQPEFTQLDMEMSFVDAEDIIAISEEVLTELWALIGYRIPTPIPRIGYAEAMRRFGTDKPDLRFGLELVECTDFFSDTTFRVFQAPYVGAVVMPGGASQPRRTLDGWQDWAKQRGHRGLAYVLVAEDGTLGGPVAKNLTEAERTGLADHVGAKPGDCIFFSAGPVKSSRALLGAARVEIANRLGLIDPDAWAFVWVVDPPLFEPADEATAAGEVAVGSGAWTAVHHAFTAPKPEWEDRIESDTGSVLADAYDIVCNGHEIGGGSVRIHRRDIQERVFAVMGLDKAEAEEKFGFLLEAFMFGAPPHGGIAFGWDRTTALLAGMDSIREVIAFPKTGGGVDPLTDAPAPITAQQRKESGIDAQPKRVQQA
Description: Assay for Asp RNA synthetase-1 from Mycobacterium tuberculosis. Also on record: scale not given: direction of the effect not stated beside the values. Type of test: functional. Conditions: 30 µM.

For test [2], the target named is Shiga toxin 2 (Escherichia coli O157:H7) (UniProt P09385+P09386). Nature of the test: E. coli 0.157:H7 Shiga Toxin SOP - stx2 screening assay. Also on record: scale not given: direction of the effect not stated beside the values. The note with it: 30 µM. Type of test: functional.

In the case of `CC1CCCN(C(=O)c2csc(S(N)(=O)=O)c2)CC1` (configuration not stated), the Percent Effect is 0.324% in test [1] and -19.1% in test [2].

For `Cc1csc(C2CCCN(C(=O)c3cnc4n[nH]c(C)c4c3)C2)n1` (configuration not stated), the Percent Effect was found to be 0.533% in test [1] and 21.9% in test [2].

As to `O=C(NCCCNC(=O)c1cccc(O)c1)Nc1ccc(F)cc1F`, the Percent Effect was -6.98% in test [1] and -56% in test [2].

As for `Cc1nc2ccccn2c1CN(Cc1cccnc1)CC1CCCO1` (configuration not stated), the Percent Effect is 8.51% in test [1] and -8.1% in test [2].

Turning to `CCCc1nc(NCCCO)c2c(n1)c(C)nn2CC`, the Percent Effect in test [1] was -5.08%; in test [2], -4.19%.

For the compound `CCN1CC(C(=O)NC(C)(C)CC(C)(C)C)CC1=O` (configuration not stated), the Percent Effect is 2.27% in test [1] and -6.14% in test [2].

As to `Fc1ccc(CN2CCCC(c3nnc(-c4cnccn4)o3)C2)cc1F` (configuration not stated), the Percent Effect in test [1] is 2.55%; in test [2], -5.16%.

As for `O=S(=O)(Nc1cnn(C2CCOCC2)c1)c1c(F)cccc1F`, the Percent Effect stood at 2.52% in test [1] and 1.54% in test [2].

Take `CC(C)n1c(C2CCCN(CCS(C)(=O)=O)C2)nc2ccccc21` (configuration not stated): the Percent Effect in test [1] is 0.943%; in test [2], 17.6%.

For `CCCNC(=O)N1CCC(Oc2cc(C)ccc2F)(C(=O)O)CC1`, the Percent Effect in test [1] is -3.4%; in test [2] it was 8.44%.

`Cc1nc(C2CCCN2C(=O)c2cc3c(s2)CCCC3)no1` (configuration not stated): the Percent Effect is -1.23% in test [1] and 23.4% in test [2].

As to `CCC1CN(C(=O)c2ccc(=O)[nH]c2)CCC(=O)N1Cc1ccccc1` (configuration not stated), the Percent Effect in test [1] is -4.62%; in test [2], 5.03%.

With `Cc1nccn1C1CCCN(C(=O)c2cc(O)nc3ccccc23)C1` (configuration not stated), the Percent Effect in test [1] turned out to be 1.77%; in test [2], 5.42%.

For `O=C(NC1(c2cccc(F)c2)CCOCC1)c1cc[nH]n1`, the Percent Effect in test [1] is 3.45%; in test [2], -26.7%.

As to `Cc1ccc(OCC(=O)NCc2ccccc2F)nc1`, the Percent Effect is -0.524% in test [1] and -8.96% in test [2].

`CC1Cc2ccccc2N1Cc1occc1C(=O)OCC(N)=O` (configuration not stated): the Percent Effect in test [1] was -3.97%; in test [2], -1.38%.

For `COC(=O)c1ccc(N2CCN(CCC#N)C(C)C2)cc1` (configuration not stated), the values for the Percent Effect in test [1] and in test [2] were 2.13% and 37.7%, respectively.

`CC(C(=O)NCCCN1CCCCCC1=O)n1cncn1` (configuration not stated): the Percent Effect in test [1] amounted to 2.08%; in test [2] it was 20%.

Regarding `Cc1ccc(-c2nc(CN3CCOC(c4ccccc4)C3)cs2)o1` (configuration not stated), the Percent Effect in test [1] was -0.792%; in test [2], 13%.

For the compound `CC(CNC(=O)N1CCN(c2cnccn2)CC1)Cc1cccs1` (configuration not stated), the Percent Effect in test [1] was 0.324%; in test [2], -14.3%.

`Cc1cccc2c1OCCC2NCc1c(C)nn(C)c1N(C)C` (configuration not stated): the Percent Effect worked out at 0.256% in test [1] and 28.5% in test [2].

For `CC(C)c1noc(CCCC(=O)NC2CCS(=O)(=O)C2)n1` (configuration not stated), the values for the Percent Effect in test [1] and in test [2] were 0.955% and -17.4%, respectively.

With `CCc1nccn1C1CCCN(C(=O)c2csc(COC)n2)C1` (configuration not stated), the Percent Effect in test [1] was 4.12%; in test [2] it was -14.9%.

Turning to `Cc1ncsc1C(=O)NCCn1nc2ccccn2c1=O`, the Percent Effect in test [1] is -1.86%; in test [2] it was 15%.

`CCN(CC)C(=O)c1nnc2ccc(N3CCOCC3)cc2n1`: the Percent Effect in test [1] is -5.17%; in test [2], -18.6%.

With `CCn1c(C)nnc1CN(C)C1CCN(CCc2ccncc2)C1` (configuration not stated), the results for the Percent Effect in test [1] and in test [2] were 2.19% and 13.6%, respectively.

For `CNS(=O)(=O)c1ccc(C(=O)NCCc2ccccn2)cc1`, the Percent Effect in test [1] amounted to 9.16%; in test [2] it was 14.4%.

With `Cc1ccsc1C(=O)N1CC(C(=O)N2CCOCC2)C2(CCOCC2)C1` (configuration not stated), the Percent Effect in test [1] was 7.88%; in test [2], -8.92%.

For the compound `CC(C)Cc1noc(CN2CCCC(Cn3cncn3)C2)n1` (configuration not stated), the Percent Effect is -2.91% in test [1] and -14.7% in test [2].

Consider `O=C(Nc1nc2c(s1)CCC2)c1cccnc1N1CCOCC1`, for which the Percent Effect in test [1] is -4.4%; in test [2], -10.3%.

Turning to `CC(C)c1nnc2n1CCN(C(=O)c1ccc3cc[nH]c3c1)C2`, the Percent Effect in test [1] was -2.98%; in test [2], 3.97%.

For the compound `CS(=O)(=O)NC[C@]12COC[C@H]1CN(C(=O)Cc1ccccc1F)C2`, the values for the Percent Effect in test [1] and in test [2] were 6.16% and -11.5%, respectively.

As for `CC(C)COCC(NC(=O)c1cccnc1)c1ccco1` (configuration not stated), the Percent Effect in test [1] worked out at 2.37%; in test [2] it was 21%.

Consider `Cc1nnc(N2C[C@@H](OCCCn3cccn3)[C@H]3OCCC[C@H]32)s1`, for which the Percent Effect in test [1] is -3.42%; in test [2], -13.8%.

Take `CNC(=O)c1ccc(C2CN(C(=O)COC)CCO2)nc1` (configuration not stated): the Percent Effect in test [1] turned out to be 5.69%; in test [2] it was 1.8%.

On to `CCn1cc(NC(=O)NCC(O)CN2CCc3ccccc3C2)cn1` (configuration not stated), for which the Percent Effect is 6.51% in test [1] and -38.6% in test [2].

Take `Cc1cc(C)n(C2CCCN(C(=O)c3cccc4[nH]ncc34)C2)n1` (configuration not stated): the Percent Effect is 7.59% in test [1] and -6.75% in test [2].

Consider `CN(C)c1ncc(CN2CCC(c3nnsc3S(C)(=O)=O)CC2)cn1`, for which the Percent Effect is -3.26% in test [1] and 1.96% in test [2].

Turning to `Cc1ccc(C)c(C(=O)CN2C(=O)c3ccccc3CS2(=O)=O)c1`, the figures for the Percent Effect in test [1] and in test [2] were 2.42% and -18.8%, respectively.

With `NS(=O)(=O)c1ccc(NC(=O)CSc2ccc3c(c2)CCC3)cc1`, the Percent Effect in test [1] was 3.87%; in test [2], -78.8%.

With `Cc1ccc(-c2cc(CNC(=O)N3CCOC(C)C3)on2)cc1` (configuration not stated), the Percent Effect in test [1] stood at 0.699%; in test [2], 9.22%.

In the case of `Cc1cc(C)c(CNC(=O)N2CCCC2c2cccn2C)c(=O)[nH]1` (configuration not stated), the values for the Percent Effect in test [1] and in test [2] were -3.71% and -31.2%, respectively.

On to `CC(C(=O)NCCN1CCCCCC1)n1cncn1` (configuration not stated), for which the Percent Effect is -4.21% in test [1] and -27.3% in test [2].

As to `Fc1cccc(-c2nc(CN3CCCCC3Cn3cncn3)co2)c1` (configuration not stated), the Percent Effect amounted to 0.0286% in test [1] and 14.4% in test [2].

`Cc1noc([C@@H]2C[C@H]3OCC[C@H]3N(S(C)(=O)=O)C2)n1`: the results for the Percent Effect in test [1] and in test [2] were -0.616% and -25.2%, respectively.

For the compound `c1ccc(OC2CCCC2)c(CNC2CCc3ncnn3C2)c1` (configuration not stated), the Percent Effect in test [1] is -1.83%; in test [2] it was 9.47%.

Regarding `O=C1NCC2(CCCN(Cc3ccc(Cl)s3)C2)Oc2ccccc21` (configuration not stated), the values for the Percent Effect in test [1] and in test [2] were -6.49% and -53.7%, respectively.

In the case of `CO[C@H]1CCN(c2ccc(C)nn2)[C@H]1Cc1cnn(C)c1`, the Percent Effect was found to be 1.39% in test [1] and 3.96% in test [2].

With `COc1cc2ncn(CC(=O)NCCCN(C)C)c(=O)c2cc1OC`, the Percent Effect is -2.9% in test [1] and -29.9% in test [2].

Consider `COc1ccc(NC(=O)CNc2ccc(Br)cc2F)cc1`, for which the figures for the Percent Effect in test [1] and in test [2] were 1.68% and -79.8%, respectively.

For the compound `Cc1cc(C(=O)N2CCCC2Cn2nc(C)cc2C)on1` (configuration not stated), the Percent Effect in test [1] came to 0.681%; in test [2] it was 20%.
